# The supplement of paper PMC6555819
# What was measured:
# Assay in all cases: PBM binding z-score (relative to random genomic background probes); higher = stronger binding; sequences stand for … in GC…GCGATTGACAGCGTAGAATGAAGG
# [1] = test system: FXR:RXRa (NR concentration 270 nM, RXRa partner concentration 90 nM)
# In short: (§1)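 Ligand-free nuclear receptor dimers were applied to custom Agilent 4×180K protein-binding microarrays whose double-stranded probes carried direct-repeat seeds, single-nucleotide variants, half-site ablations and random human genomic background sequences in 34-nt variable regions. Incubation lasted 1 h. Binding z-scores were computed against the random background probes from regression-normalized fluorescence.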
# [2] = test system: LXRa:RXRa (NR concentration 270 nM, RXRa partner concentration 90 nM)
# In short: as §1
# [3] = test system: LXRa homodimer (NR concentration 270 nM)
# In short: as §1
# [4] = test system: LXRb:RXRa (NR concentration 270 nM, RXRa partner concentration 90 nM)
# In short: as §1
# [5] = test system: LXRb homodimer (NR concentration 270 nM)
# In short: as §1
# [6] = test system: PPARa:RXRa (NR concentration 270 nM, RXRa partner concentration 90 nM)
# In short: as §1
# [7] = test system: PPARg:RXRa (NR concentration 180 nM, RXRa partner concentration 90 nM)
# In short: as §1
# [8] = test system: PPARg:RXRa 270nM:90nM, anti-RXR (NR concentration 270 nM, RXRa partner concentration 90 nM)
# In short: as §1
# [9] = test system: PPARg:RXRa 30nM:10nM, anti-RXR (NR concentration 30 nM, RXRa partner concentration 10 nM)
# In short: as §1
# [10] = test system: PPARg:RXRa 90nM:30nM, anti-RXR (NR concentration 90 nM, RXRa partner concentration 30 nM)
# In short: as §1
# [11] = test system: PPARg:RXRa DBDmut IVT, anti-RXR (DBD mutation: RXRa K156A/R161A, NR concentration 270 nM, RXRa partner concentration 90 nM)
# In short: as §1
# [12] = test system: PPARg:RXRa IVT, anti-PPARg (NR concentration 270 nM, RXRa partner concentration 90 nM)
# In short: as §1
# [13] = test system: PPARg DBDmut:RXRa IVT, anti-PPARg (DBD mutation: PPARg1 K132A/R137A, NR concentration 270 nM, RXRa partner concentration 90 nM)
# In short: as §1
# [14] = test system: PPARg DBDmut IVT, anti-PPARg (DBD mutation: PPARg1 K132A/R137A, NR concentration 270 nM)
# In short: as §1
# [15] = test system: PPARg homodimer (NR concentration 180 nM)
# In short: as §1
# [16] = test system: PXR:RXRa (NR concentration 270 nM, RXRa partner concentration 90 nM)
# In short: as §1
# [17] = test system: PXR homodimer (NR concentration 270 nM)
# In short: as §1
# [18] = test system: RARa:RXR (NR concentration 270 nM, RXRa partner concentration 90 nM)
# In short: as §1
# [19] = test system: RARa homodimer (NR concentration 270 nM)
# In short: as §1
# [20] = test system: RARb:RXRa (NR concentration 270 nM, RXRa partner concentration 90 nM)
# In short: as §1
Sequence,PBM binding z-score [1],PBM binding z-score [2],PBM binding z-score [3],PBM binding z-score [4],PBM binding z-score [5],PBM binding z-score [6],PBM binding z-score [7],PBM binding z-score [8],PBM binding z-score [9],PBM binding z-score [10],PBM binding z-score [11],PBM binding z-score [12],PBM binding z-score [13],PBM binding z-score [14],PBM binding z-score [15],PBM binding z-score [16],PBM binding z-score [17],PBM binding z-score [18],PBM binding z-score [19],PBM binding z-score [20]
TATACAGGGGCAAAGGCCAGAGTACGAATGTCGA,0.799,1.07,0.0951,1.34,1.92,2.84,4.54,5.09,3.45,4.92,0.641,2.72,1.72,2.01,1.16,0.577,0.087,0.592,0.364,2.1
TCTTGTAGATCAGTAGAGGTTAAGAAAGTGCGCT,0.847,3.26,0.497,1.64,-0.181,1.44,-0.271,1.56,2.48,2.12,1.74,0.609,1.08,0.665,0.247,2.93,-0.0152,1.63,0.74,0.882
CAGACTAGGTCACGAAAGGTCAAAGTCGAATGAC,7.54,8.31,7.86,7.34,2.45,6.6,9.66,7.89,5.88,7.73,7.63,8.03,2.48,2.21,6.4,6.89,2.84,7.62,4.19,5.6
GCAGACCGGTGAAACGCAGGTAACTCAGGGTGGC,-0.668,-0.615,-0.629,-0.971,-1.86,-1.17,-0.0428,-1.18,-1.16,-1.16,-0.72,-0.532,-1.77,-1.81,-1.43,-0.781,-1.17,-0.497,-1.38,-0.191
AGAACGAGGGCAATGAGTTGATAGCTCGGGTGGC,0.0898,-0.196,-0.745,-0.286,-0.548,1.23,1.03,0.695,-0.213,0.434,3.68,2.41,0.337,-0.763,-0.195,1.36,5.33,0.0914,-0.796,2.08
CTCGAAAGGTCGTGCTCAGGTGTGTATACCAAAC,5.43,3.78,0.295,3.62,0.401,4.72,2.43,3.56,1.06,2.46,0.974,2.05,0.571,-0.156,3.36,3.32,0.146,4.07,-0.478,3.99
ATCTTTAGGTAACCAAGTTCAGTGAATGCCGAAC,0.613,1.14,0.896,0.862,1.2,0.968,0.323,0.52,0.251,0.342,2.35,1.85,1.09,1.61,0.811,2.06,1.53,1,0.564,1.31
ATCGAAAGGTCGTGAGGTCAGTATACAGAAAGGC,6.58,5.12,1.48,4.57,1.04,5.7,5.27,5.25,2.05,3.65,0.335,2.89,1.16,0.766,3.48,5.08,0.97,5.65,1.02,5.02
TCATATAGGTAAGAGGTGAAAGTCGGTGTGGTAA,1.83,1.71,0.368,1.64,-0.0245,4.31,7.08,7.24,6.37,7.94,4.67,4.43,1.44,0.671,1.73,1.31,0.509,2,1.54,1.44
AGTCAAAGTTCATCTAGGTAAAGTAAGATATGCT,7.01,5.97,5.01,4.24,1.97,5.14,7.07,6.73,3.75,5.54,1.06,3.88,1.43,0.713,3.61,5.45,7.79,4.38,2.12,5.22
GCTTGGAGGACAAGGTCAGAGCTTTGTCCGTAGA,1.44,1.7,-0.316,1.03,-0.782,2.48,0.977,1.88,0.0499,1.35,1.24,1.71,-1.32,-1.05,0.764,1.76,-0.385,2.05,-0.509,3.48
CCTCGGAGGACAGAATGTCAGAGCTGTCCGCTTT,-0.31,-0.467,-0.713,-1.01,-0.428,-0.27,-0.416,-0.901,-0.655,-1.09,-0.17,-1.04,-1.38,-1.68,0.0941,-0.762,-0.458,-0.687,-0.242,0.241
CGTGCAAGGTCAATGCTAGGTCAGTGAAAGCATT,6.79,5.7,1.91,4.42,0.212,5.53,4.26,5.03,1.47,3.77,3.32,4.08,0.426,-0.53,3.59,4.91,0.967,6.46,0.996,5.34
